According to PubChem BioAssay (NCI):
Compounds without any hit were thinned out: in the full panel of roughly 83,000, 20% have a hit.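 Results are percent growth after 48 hours of single-concentration exposure. 100 means growth as in untreated cells, lower positive values show inhibition; negative values down to -100 show cell death.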 Activity calls are given as the source filed them. The calls were made as follows: active = growth percent below 10; inactive = the rest.

Columns and labels:
Test in all cases: NCI-60 one-dose screen, 48 h (100 = growth as untreated, 0 = no growth, -100 = all killed)
Conditions in all cases: 10 µM unless noted
SR leukemia = tested on: SR leukemia
RPMI-8226 leukemia = tested on: RPMI-8226 leukemia
OVCAR-8 ovarian = tested on: OVCAR-8 ovarian
OVCAR-5 ovarian = tested on: OVCAR-5 ovarian
OVCAR-4 ovarian = tested on: OVCAR-4 ovarian
SK-OV-3 ovarian = tested on: SK-OV-3 ovarian
IGROV1 ovarian = tested on: IGROV1 ovarian
OVCAR-3 ovarian = tested on: OVCAR-3 ovarian
HS 578T breast = tested on: HS 578T breast
NCI/ADR-RES ovarian = tested on: NCI/ADR-RES ovarian
T-47D breast = tested on: T-47D breast
BT-549 breast = tested on: BT-549 breast
MDA-MB-435 melanoma = tested on: MDA-MB-435 melanoma
SW-620 colon = tested on: SW-620 colon
MCF7 breast = tested on: MCF7 breast
HCT-116 colon = tested on: HCT-116 colon
KM12 colon = tested on: KM12 colon
HCC-2998 colon = tested on: HCC-2998 colon

Measured: growth

Cn1ccnc1C(=O)/C=C/c1ccc(CC(=O)Nc2cc(F)c(F)c(F)c2)cc1
inactive: SR leukemia 12.1% | OVCAR-5 ovarian 17.9% | OVCAR-4 ovarian 41.7% | SK-OV-3 ovarian 85.2% | IGROV1 ovarian 29% | HS 578T breast 13% | T-47D breast 29.2% | BT-549 breast 16.3% | MDA-MB-435 melanoma 19.2% | MCF7 breast 10.7%
active: RPMI-8226 leukemia 4.01% | OVCAR-8 ovarian -3.42% | OVCAR-3 ovarian -33.9% | NCI/ADR-RES ovarian -29.8% | SW-620 colon 9% | HCT-116 colon 5.93% | KM12 colon 9.05%

COC1=C(OC)C(=O)C(CCCCCCCCCCO)=C(C)C1=O
active: OVCAR-4 ovarian -13.7%
inactive: SR leukemia 24% | RPMI-8226 leukemia 76% | OVCAR-8 ovarian 49.4% | OVCAR-5 ovarian 103% | SK-OV-3 ovarian 82.7% | IGROV1 ovarian 57.7% | OVCAR-3 ovarian 69% | HS 578T breast 92.6% | NCI/ADR-RES ovarian 29.2% | T-47D breast 19.3% | BT-549 breast 87.4% | SW-620 colon 103% | MCF7 breast 30.2% | HCT-116 colon 52.9% | HCC-2998 colon 115% | KM12 colon 67.5%

O=C(/C=C/c1ccco1)c1ccc(Nc2ccnc3cc(Cl)ccc23)cc1
inactive: OVCAR-8 ovarian 81.3% | OVCAR-5 ovarian 70.2% | OVCAR-4 ovarian 103% | SK-OV-3 ovarian 108% | IGROV1 ovarian 120% | OVCAR-3 ovarian 78.7% | HS 578T breast 114% | NCI/ADR-RES ovarian 73.9% | T-47D breast 83.7% | BT-549 breast 88.5% | MDA-MB-435 melanoma 92.5% | SW-620 colon 86.3% | MCF7 breast 56.1% | HCT-116 colon 33.7% | KM12 colon 80.2%
active: SR leukemia -50.4% | RPMI-8226 leukemia -34.9%

C/C(=C(\c1ccc(OCCCN(C)C)cc1)c1ccc(OC(=O)Cc2ccccc2)cc1)c1ccc(Cl)cc1
active: SR leukemia -34.9%
inactive: RPMI-8226 leukemia 27.1% | OVCAR-8 ovarian 89.2% | OVCAR-5 ovarian 89.3% | OVCAR-4 ovarian 69.8% | SK-OV-3 ovarian 73.3% | IGROV1 ovarian 88.4% | OVCAR-3 ovarian 70.4% | HS 578T breast 66.4% | NCI/ADR-RES ovarian 85.1% | T-47D breast 51.2% | BT-549 breast 83.9% | SW-620 colon 84.6% | MCF7 breast 23.5% | HCT-116 colon 58.3% | HCC-2998 colon 73.6% | KM12 colon 67.4%

CC(=O)c1c(/C=C/c2ccc(C)cc2)c2ccccc2[nH]c1=O
inactive: SR leukemia 99.5% | RPMI-8226 leukemia 91.5% | OVCAR-8 ovarian 86.8% | OVCAR-5 ovarian 100% | OVCAR-4 ovarian 88.9% | SK-OV-3 ovarian 90.2% | IGROV1 ovarian 57.4% | OVCAR-3 ovarian 92.5% | HS 578T breast 85.9% | NCI/ADR-RES ovarian 85.8% | T-47D breast 85.7% | BT-549 breast 95.1% | SW-620 colon 95.1% | MCF7 breast 88.7% | HCT-116 colon 91.7% | HCC-2998 colon 96.5% | KM12 colon 100%

CCN(CC)CCCC(Nc1c2ccc(Cl)cc2nc2ccc(OC)cc12)c1ccncc1 (stereo not drawn)
active: SR leukemia -6.47%
inactive: RPMI-8226 leukemia 74.3% | OVCAR-8 ovarian 58.4% | OVCAR-5 ovarian 96.6% | OVCAR-4 ovarian 68.5% | SK-OV-3 ovarian 97.6% | IGROV1 ovarian 75.7% | OVCAR-3 ovarian 95.6% | HS 578T breast 97.5% | NCI/ADR-RES ovarian 81.4% | T-47D breast 113% | BT-549 breast 94.6% | MDA-MB-435 melanoma 93% | SW-620 colon 61.9% | MCF7 breast 61.2% | HCT-116 colon 60.8% | KM12 colon 69.1%

COc1cccc(-c2nn(-c3ccccc3)cc2-c2ccnc(-c3cccnc3)c2)c1
inactive: SR leukemia 74.9% | RPMI-8226 leukemia 67.7% | OVCAR-8 ovarian 105% | OVCAR-5 ovarian 95.9% | OVCAR-4 ovarian 82.7% | SK-OV-3 ovarian 104% | IGROV1 ovarian 94.8% | OVCAR-3 ovarian 96.8% | HS 578T breast 120% | NCI/ADR-RES ovarian 90.6% | T-47D breast 76.9% | BT-549 breast 98.5% | SW-620 colon 109% | MCF7 breast 87.1% | HCT-116 colon 85.7% | HCC-2998 colon 96.4% | KM12 colon 94.7%

CC(C)n1nc(-c2ccc3oc(N)nc3c2)c2c(N)ncnc21
active: SR leukemia 9.35% | RPMI-8226 leukemia -6.46% | OVCAR-8 ovarian -17.5% | OVCAR-5 ovarian -9.99% | OVCAR-4 ovarian -32.2% | SK-OV-3 ovarian -32.6% | IGROV1 ovarian -27.3% | OVCAR-3 ovarian -6.08% | HS 578T breast -35.8% | NCI/ADR-RES ovarian -20.6% | T-47D breast -36% | BT-549 breast -23.9% | SW-620 colon 6.36% | MCF7 breast -4.22% | HCT-116 colon 7.89% | HCC-2998 colon 9.05% | KM12 colon -0.425%

c1ccc(-c2cn3nc(-c4c[nH]c5ccccc45)sc3n2)cc1
inactive: SR leukemia 21.7% | RPMI-8226 leukemia 91.8% | OVCAR-8 ovarian 93.3% | OVCAR-5 ovarian 74.2% | OVCAR-4 ovarian 70.4% | SK-OV-3 ovarian 80.4% | IGROV1 ovarian 56.5% | OVCAR-3 ovarian 86.1% | HS 578T breast 84.5% | NCI/ADR-RES ovarian 84.3% | T-47D breast 62.6% | BT-549 breast 91.3% | SW-620 colon 73.5% | MCF7 breast 59.1% | HCT-116 colon 84.2% | HCC-2998 colon 89.6% | KM12 colon 58.3%
